The source of these data is PubChem BioAssay AID743366 (National Center for Advancing Translational Sciences (NCATS), 2014).

The experiment in a line: qHTS profiling of inhibitors of Plasmodium falciparum (HB3) proliferation (acoustic dispense). The following applies: P. falciparum HB3 in erythrocytes, SYBR Green, 72 h; at 49.8 µM (top of the series) unless noted. From the text: Plasmodium falciparum is a virulent malarial parasite that kills 1-2 million people worldwide each year. Transmitted by mosquitoes, the sporozoite form of the parasite enters the blood stream to infect hepatocytes, where they become merozoites that infect red blood cells (erythrocytes). Within erythrocytes, merozoites begin a […] cycle of growth and division, after which the parasite is released to infect new red blood cells. Gametocytes, which form within erythrocytes as well, circulate in the bloodstream and are ingested by the mosquito, thereby completing the life cycle. To profile malarial isolates for differential chemical responses and to identify inhibitors of malarial growth, an assay that measures P. falciparum growth and replication within erythrocytes was employed. This assay uses a DNA binding fluorescent dye (SYBR Green) to detect parasite DNA following cell lysis. Because mature erythrocytes lack DNA, only Plasmodium-derived DNA is detected.
The SYBR Green viability assay was adapted from a method described previously (Plouffe et al., 2008). For screening 3 ul culture medium was dispensed into 1536 well black clear bottom plates (Aurora Biotechnologies) using a Multidrop Combi (Thermo Fisher Scientific Inc.), 23 nL of compounds in DMSO were added by an acoustic dispenser (EDC Biosystems), and 5 ul of erythrocytes infected with P. falciparum (0.3% parasitemia, 2.5% hematocrit final concentration) were added. The plates were incubated at 37 C in a humidified incubator in 5% CO2 for 72 h, and 2 ul lysis buffer (20 mM Tris HCl, 10 mM EDTA, 0.16% saponin, 1.6% triton X, 10X SYBR Green I supplied as 10,000X […] by Invitrogen) was added to each well. The plates were mixed for 25 sec with gentle shaking and incubated overnight at room temperature in the dark. The following morning, fluorescence intensity at 485(14) nm excitation and 535(25) nm emission wavelengths was measured on an EnVision (Perkin Elmer) plate reader. Plate reads were normalized relative to the control inhibitor (0.29 uM artemisinin) and vehicle (DMSO) wells present on each plate and then corrected by an algorithm using vehicle-only control plates at the beginning and end of the compound plate stack.
In general terms: qHTS replaces the single test concentration by a dilution series.
As to `COC1=CC(C)=C[C@@H](C)[C@@H](O)[C@@H](C)CC(C)=CC=C[C@H](OC)[C@H]([C@@H](C)[C@@H](O)[C@H](C)[C@@]2(O)C[C@@H](O)[C@H](C)[C@@H](C(C)C)O2)OC1=O`, the activity (normalised, proliferation) was determined as 0.863%.

In the case of `CC(=Cc1csc(C)n1)[C@@H]1C[C@H]2O[C@@H]2CCC[C@H](C)[C@@H](O)[C@@H](C)C(=O)C(C)(C)[C@@H](O)CC(=O)O1`, the activity (normalised, proliferation) came to 10.3%.

Regarding `O=C(C[C@@H]1NCCC[C@@H]1O)Cn1cnc2ccccc2c1=O`, the activity (normalised, proliferation) was -0.592%.

`CC(C)(N)CNC(=O)CC1CCC2(CC1)OOC1(O2)C2CC3CC(C2)CC1C3` (stereo unspecified): the activity (normalised, proliferation) was -0.313%.

Consider `O=c1[nH]c2ccc(Cl)cc2c(N[C@@H]2CN3CCC2CC3)c1-c1nc2ccccc2[nH]1`, for which the activity (normalised, proliferation) was -0.29%.

Turning to `C[C@H]1CCCC=CC2C[C@H](O)C[C@@H]2[C@H](O)C=CC(=O)O1` (stereo partly specified), the activity (normalised, proliferation) was -0.991%.

Regarding `COC(=O)[C@@]1(OC)C[C@@H]2O[C@@]1(C)n1c3ccccc3c3c4c(c5c6ccccc6n2c5c31)C(=O)N(C)C4`, the activity (normalised, proliferation) was -0.375% [at 16.5 µM].

In the case of `CC(=O)Nc1nnc(S(N)(=O)=O)s1`, the activity (normalised, proliferation) was determined as 89.5%.

Regarding `CC=C(C)C(=O)N[C@@H](c1ccccc1)[C@@H](O)C(=O)O[C@H]1C[C@@]2(O)[C@@H](OC(=O)c3ccccc3)[C@@H]3[C@]4(OC(C)=O)CO[C@@H]4C[C@H](O)[C@@]3(C)C(=O)[C@H](OC(C)=O)C(=C1C)C2(C)C`, the activity (normalised, proliferation) worked out at 2.88%.

As to `CO[C@H]1CCC(O[C@H]2C[C@H]([C@]3(C)CC[C@]4(C[C@H](O)[C@@H](C)[C@@H]([C@@H](C)C=C(C)C(=O)[C@H](C)C[C@H](C)C(=O)O)O4)O3)O[C@]3(O[C@@H]([C@H]4O[C@@](O)(CO)[C@H](C)C[C@H]4C)C[C@H]3C)[C@H]2C)O[C@H]1C` (stereo partly specified), the activity (normalised, proliferation) is 120%.

`C[C@@H]1C[C@@H]([C@H](O)CC2CC(=O)NC(=O)C2)C(=O)[C@@H](C)C1`: the activity (normalised, proliferation) worked out at 0.071%.

As to `CC(=O)N(O)CCCP(=O)(O)O`, the activity (normalised, proliferation) was 2.97%.

On to `CN1C(=O)C[C@H](C(=O)N[C@@H](Cc2cnc[nH]2)C(=O)N2CCC[C@@H]2C(N)=O)NC1=O`, for which the activity (normalised, proliferation) was 72.5%.

On to `CC1=C(O)C(=O)C=C2C1=CC=C1[C@@]2(C)CC[C@@]2(C)[C@@H]3C[C@](C)(C(=O)O)CC[C@]3(C)CC[C@]12C`, for which the activity (normalised, proliferation) was 7.07%.

With `CC=C1C2C=C(C)CC1(N)c1ccc(=O)[nH]c1C2` (stereo unspecified), the activity (normalised, proliferation) was 103%.

`C[C@]12O[C@H](C[C@@]1(O)C(=O)O)n1c3ccccc3c3c4c(c5c6ccccc6n2c5c31)CNC4=O`: the activity (normalised, proliferation) was found to be 8.93% [at 4.15 µM].
